Screens deposited in PubChem by National Center for Advancing Translational Sciences (NCATS).
Lassa entry inh – blocks Lassa virus binding to or entry into cells. Lassa virus pseudotype entry inhibition, cell reporter. Potency, µM (titrated, usually from 37.9 µM), without a hit: top-dose activity change, negative = inhibition, usual class: inhibitors. 300,000 tested, 1.2% active; calls by dose curve; tested in HEK293 cells; also: potency is read from the fitted curve at half-maximal effect; nearly all actives have a fitted effect of over 50% in size
Marburg entry inh – blocks Marburg virus binding to or entry into cells | Marburg virus pseudotyped entry inhibition, cell reporter | Potency, µM (series often up to 37.8 µM), for inactives: at the highest dose activity change, negative = inhibition, most hits filed as inhibitors | 300,000 tested, 1.8% active | AID 540276; calls by dose curve; tested in HEK293 cells; also: potency is read from the fitted curve at half-maximal effect
HCMV antiviral – human cytomegalovirus inhibition | HFF cells, HCMV-luciferase reporter, 72 h; stronger effect = lower value | activity change, negative = inhibition, % at 57.5 µM | 410,000 tested, 4.5% active | AID 1259415; in the data active = activity change below about -60%; inconclusive = no clear call, values can overlap the other calls; inactive = above about -39%
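HFF cells seeded 16 h at 37C, treated with compounds, infected with luciferase-reporter HCMV at MOI 1 PFU/cell; luciferase read at 72 h post infection, normalized to buffer-only and Salinomycin controls.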
FMDV antiviral – foot and mouth disease virus antiviral activity; 410,000 tested, 1.2% active; FMDV antiviral cell-based qHTS; AID 1159524; Potency, µM (series often up to 57.9 µM), for the others: at the top dose activity change, negative = inhibition, most hits filed as inhibitors; calls by dose curve; tested in HEK293T cells; also: read-out not given here; potency is read from the fitted curve at half-maximal effect; nearly all actives have a fitted effect of over 45% in size
Giardia FBPA inh – inhibitors of Giardia lamblia fructose-1,6-bisphosphate aldolase | A8B2U2 | Potency, µM (series often up to 59.6 µM), for inactives: top-dose activity, negative = inhibition, actives largely listed as inhibitors | purified Giardia FBPA | 290,000 tested, 0.71% active; also: potency is read from the fitted curve at half-maximal effect; nearly all actives have a fitted effect of over 55% in size
Target sequence (A8B2U2 whole entry, looked up): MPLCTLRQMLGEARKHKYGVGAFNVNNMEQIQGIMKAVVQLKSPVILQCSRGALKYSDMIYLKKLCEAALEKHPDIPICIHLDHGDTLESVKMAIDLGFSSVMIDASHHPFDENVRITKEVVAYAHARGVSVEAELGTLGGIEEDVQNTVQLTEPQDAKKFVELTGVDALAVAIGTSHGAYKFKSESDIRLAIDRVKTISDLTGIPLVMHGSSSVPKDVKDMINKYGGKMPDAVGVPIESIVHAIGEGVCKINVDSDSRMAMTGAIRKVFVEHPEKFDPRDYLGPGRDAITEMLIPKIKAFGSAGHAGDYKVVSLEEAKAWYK
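Giardia FBPA (40 nM reagent) was preincubated 10 min at RT with compound (up to 57.5 uM final), then substrate plus GAPDH/TPI/NAD/arsenate coupling system with diaphorase/resazurin was added; resorufin fluorescence (525/598 nm) was read after 20 min.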
HCV inh – inhibitors of hepatitis C virus infection. Potency, µM (top dose mostly 41.8 µM), for the others: at the highest dose activity change, negative = inhibition, most hits filed as inhibitors. 340,000 tested, 3.4% active. Huh7.5.1 HCVcc-Cre infection, luciferase reporter, 44 h; also: potency is read from the fitted curve at half-maximal effect
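Luciferase read-out (15 sec integration) after a 15 min room-temperature substrate step quantifies HCVcc-Cre infection. Cells, 1,000 per well, had compound added 4 h post-plating, then virus at ~0.5 moi, and were cultured 44 h.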
* = called active by the depositor; u = inconclusive; x = no result given; ! = not active in a repeat; [ ] = another dose, or the depositor's remark. An excerpt weighted towards active compounds, which were near 8.3% of everything screened. Unless noted, calls follow the shape of the dose curve; as a rule, active = well fitted curve in the direction sought with a large enough effect; inconclusive = small, poorly fitted or top-dose-only effect, or another doubt; inactive = no such curve, though single readings can be large; an effect the other way counts as inactive or inconclusive. % is scaled to controls: 0 for no effect and ±100 for the full control effect.

SMILES	Lassa entry inh	Marburg entry inh	HCMV antiviral	FMDV antiviral	Giardia FBPA inh	HCV inh
COc1cc([N+](=O)[O-])cc(/C=N/NC(=O)C(O)(c2ccccc2)c2ccccc2)c1O	u	u	8	-7%	u	4%
Cc1ccc(CCNC(=O)C2CC(=O)N(CCc3ccc(C)cc3)C2)cc1 (centres undefined)	u	x	-33	8%	x	x
O=C1N(Cc2cccc(Cl)c2)C[C@@H]2C[C@@H](c3cccn3-c3nccs3)N3CCC[C@@]123	u	11µM*	-20	u	-1%	u
O=C(C1CCCCC1)N1C[C@@H](n2cc(-c3ccc(F)cc3)nn2)[C@@H](O)C[C@@H]1c1ccccc1	-2%[46.1 µM]	x	x	x	x	x
CC(=O)c1ccc2noc(-c3cccc(F)c3)c2c1	-20%	-30%	u	-1%	2%	2.2µM*
Cc1c(Cl)cccc1NC(=S)NCCc1ccc(Cl)cc1	u	u	-86*	26%	9%	10µM*
COc1cccc(Cn2c(=O)n(-c3cc(C)cc(C)c3)c(=O)c3oc4ccccc4c32)c1	1%[46.1 µM]	x	-25	-20%	x	x
CC(=O)c1cccc(OCC(O)CNCCc2ccc(Cl)cc2)c1 (centres undefined)	11%[46.1 µM]	0%[46.1 µM]	46	21%	u	-16%
O=C(Nc1ccc(Oc2ccccc2)cc1)C1CCN(c2c3c(nc4ncnn24)CCC3)CC1	21µM*	u	-101*	8.9µM*	-5%	25µM*
COc1ccccc1N1CCN(c2ncnc3c2c(-c2ccccc2)cn3-c2cccc(C)c2)CC1	-4%[46.1 µM]	x	-9	-10%	x	x
CCc1nnc(NC(=O)C2CCN(c3ncnc4sc(C)c(C)c34)CC2)s1	x	x	94	u	x	-11%
CCn1nc(C)c(CN2CCC3(CCC(CNC(=O)c4ccccc4)O3)CC2)c1C (centres undefined)	x	x	x	-11%	x	x
O=C(/C=C/c1ccc(O)cc1)c1ccc(O)cc1O	u	10µM*!	29	u	0%	-11%
O=C(Nc1ccc2c(c1)OCO2)C1C=CC(Br)O1 (centres undefined)	x	20%	x	x	x	x
O=c1oc2ccccc2cc1-c1nc2ccccc2o1	-17%	10%	202	20%	x	27%
C1CCC(C(C[C@@H]2CCCCN2)C2CCCCC2)CC1	x	x	x	x	2%[21.7 µM]	x
CCc1nnc(SCc2cccc(Cl)c2)c2cc3sccc3n12	x	u	23	13%	x	x
CCN1CCN(C(=O)c2ccc3c(c2)c(C)c(C)n3Cc2ccccc2)CC1	-11%	1%	-17	1%	5%	-2%
CCOC(=O)N1CCN(C(=O)CCN2C(=O)/C(=C\c3ccc(OC)c(OC)c3)SC2=S)CC1	x	x	-9	-6%	x	x
Cc1oc(-c2ccc(Cl)cc2)nc1CS(=O)CC(=O)NCc1ccccc1 (centres undefined)	30%[46.1 µM]	u	-28	8%	x	-5%
COC(=O)c1ccc(Nc2ncnc3c2nc2n3CCCC2)cc1	26%[46.1 µM]	x	-13	-6%	x	x
COc1ccc(NC(=O)CSc2nc(C3CC3)nc3ccccc23)cc1	u	u	u	1%	x	11µM*
COc1ccc(-c2sc3cc(OC)c(OC)cc3c2C#CCO)cc1	x	x	3	-20%	x	1µM*
COC(=O)c1c(NC(=S)NN2CCN(C)CC2)sc2c1CCC(C)C2 (centres undefined)	u	u	14	-15%	-1%	2.8µM*
Cc1ccc(-c2nnn(CC(=O)N(CC(=O)NC3CCCCC3)c3ccc(F)c(Cl)c3)n2)o1	13µM*	u	-12	13%	-2%	u
SMILES	Lassa entry inh	Marburg entry inh	HCMV antiviral	FMDV antiviral	Giardia FBPA inh	HCV inh
CCN(CC)S(=O)(=O)c1ccc(N2CCOCC2)c(NC(=O)c2ccccc2F)c1	u	u	-65*	-3%	-1%	-25%
O=[N+]([O-])c1ccc(Sc2nc3ccccc3o2)c([N+](=O)[O-])c1	-27%[14.3 µM]	16µM*	-107*	35µM*	-18%	x
CCOC(=O)c1ccc(-c2ccc(/C=C(\C#N)c3nc4ccc(C)cc4[nH]3)o2)cc1	u	x	-79*	-19%	x	x
COc1ccc(CCNC(=O)C2CCN(Cc3nc(-c4ccccc4C)oc3C)CC2)cc1OC	-7%	u	-18	u	3%	7.9µM*
O=C(NNc1nc2c(F)cccc2s1)c1ccccc1	x	x	-39	8%	6%	0%
CCCCOC(=O)c1ccc(NC(=O)c2ccc3c(c2)CCN3S(C)(=O)=O)cc1	4%[46.1 µM]	u	-17	35µM*	x	x
CCOC(=O)N1CCC(NC(=O)C2CCN(C(=O)c3cc4oc(C)cc4n3Cc3c(F)cccc3Cl)CC2)CC1	x	x	-2	-8%	-13%	-17%
CCC1CCCCN1CCCNC(=O)Cn1nc(-c2ccc(C)cc2)ccc1=O (centres undefined)	-5%	u	-71*	x	-1%	u
C[N+](C)(C)Cc1ccccc1	-2%	11%	-13	35µM*	3%	1%[8.37 µM]
CC=COC(=O)N[C@@H](c1ccccc1)[C@]1(C(C)=O)CCCC1=O	u	-6%[14.2 µM]	x	x	x	x
CC1=NN(C(N)=S)C(=O)C1N=Nc1cccc(C)c1 (centres undefined)	x	x	4	68%	7%	-28%
COc1ccc(/C=N/NC(=O)c2cccc(C(=O)N/N=C/c3ccc(OC)c(OC)c3)n2)cc1OC	x	x	u	-28%	6%	13%
CCn1c(C(=O)N2CCC(C(=O)NCc3ccc4c(c3)OCO4)CC2)cc2sccc21	-23%	2%	6	32µM*	0%	u
CCOc1ccc(NC(=O)CN(c2ccccc2OCC)S(=O)(=O)c2ccccc2)cc1	u	x	-23	9%	x	x
COC(=O)c1cc2sc(C)cc2n1Cc1nc(-c2cccc(Br)c2)oc1C	x	-9%[46.1 µM]	11	23%	x	x
O=Nc1c(-c2c(O)[nH]c3cc(Br)ccc23)[nH]c2ccccc12	u	u	-68*	1%	-30%	5.6µM*
CCN(CC)CCn1c2c(c(SCC(=O)Nc3nc(C)cs3)nc1=O)CCCC2	3%	u	-80*	-13%	x	u
COC(=O)c1ccc(NC(=O)c2ccc(CN3CCOCC3)cc2)cc1	-22%[14.3 µM]	u	-28	22µM*	2%	u
COc1ccc(/C=N\NC(=O)c2ccccc2OC)cc1COc1c(F)c(F)c(F)c(F)c1F	-22%	u	102	-17%	1%	u
CC(C)CCn1c(Sc2nc3ccccc3o2)nc2c1c(=O)[nH]c(=O)n2C	-19%	u	-78*	0%	-20%	u
Cc1noc(COc2ccccc2OC[C@H](O)CNC(C)(C)C)n1	x	-8%	x	x	x	x
COC(=O)c1ccc(COc2ccccc2/C=N/NS(=O)(=O)c2ccccc2)cc1	-29%	13µM*	-86*	4%	1%	10µM*
OC(C1=CC(=Cc2ccncc2)c2ccccc21)c1ccncc1 (centres undefined)	-25%[46.1 µM]	u	49	u	x	11µM*
Cc1ccc(N(CC(O)Cn2c3ccccc3c3ccccc32)S(C)(=O)=O)cc1 (centres undefined)	-16%	u	59	x	-2%	-1%
CCCCNC(=O)Cn1c2c(c(-c3ccccc3Cl)cc1=O)CCC2	x	x	-16	-2%	1%	-20%
